# Source: PubChem BioAssay
# Only some compounds are listed: those with a hit (about 2.1% of all), similar ones and a draw of the others.
# PTAP TSG101 blk: blocks PTAP/TSG101 interaction to inhibit HIV-1 budding; Q99816; Fluorescence polarization, FITC-PTAP peptide / Tsg101 binding; Potency, µM (highest dose often 115 µM), usual class: inhibitors; 340,000 tested, under 10 active; AID 493005; active means well fitted inhibition curve with a large enough effect in the main read-out, with a control signal flat, not every such curve was filed as active; inconclusive means small, poorly fitted or top-dose-only effect, or effect the other way, or a change in a side signal; inactive means no such curve, though single readings can be large or run the other way
# Target sequence (Q99816 whole entry, looked up): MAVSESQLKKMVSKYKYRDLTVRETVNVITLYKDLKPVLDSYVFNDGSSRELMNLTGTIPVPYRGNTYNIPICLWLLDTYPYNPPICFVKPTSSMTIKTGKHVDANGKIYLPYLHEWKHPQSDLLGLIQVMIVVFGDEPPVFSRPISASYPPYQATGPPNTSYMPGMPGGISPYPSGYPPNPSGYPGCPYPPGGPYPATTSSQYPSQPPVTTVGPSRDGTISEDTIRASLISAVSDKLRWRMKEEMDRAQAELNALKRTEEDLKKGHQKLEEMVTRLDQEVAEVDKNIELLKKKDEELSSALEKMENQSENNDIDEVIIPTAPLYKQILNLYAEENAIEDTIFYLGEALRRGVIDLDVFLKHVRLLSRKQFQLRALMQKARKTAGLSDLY
#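 Fluorescence polarization binding of Tsg101 binding domain (10 uM final) to FITC-labeled PTAP peptide (50 nM final) in HEPES pH 7.5 buffer with NaCl, Tween 20, EDTA, TCEP. Compounds added before peptide; binding 20 min at RT.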
# TDP43 rescue: rescues yeast growth from TDP-43 toxicity; TDP-43 expressing yeast growth rescue, BacTiter-Glo, 24 h; Potency, µM (highest dose often 46.1 µM), hits mostly activators; actives 1.8% (n = 410,000); AID 652104; further: nearly all actives have a fitted effect of over 50% in size
#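 Cell-based yeast growth screen: TDP-43 expression induced in galactose, inoculum OD600=0.02 after raffinose pregrowth to mid-log. Read-out BacTiter-Glo luminescence at 24 hr, 30 deg C; inhibition of toxicity seen as signal increase.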
# FUS suppressor: suppressors of FUS proteinopathy in yeast. AID 1347120. Potency, µM (series often up to 76.6 µM), most hits filed as activators. actives 0.24% (n = 390,000). S. cerevisiae FUS-expressing, growth rescue, OD600, 24 h; further: nearly all actives have a fitted effect of over 55% in size
#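 Yeast FUS proteinopathy model; galactose-induced FUS (2%), starting OD 0.005. Cpds in dilution series, 24hr, 30C, 99% humidity. Abs 600 nm growth. Pos ctrl CP55940 (top 92uM final); neg ctrl DMSO.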
# aSyn yeast inh: rescues yeast growth from alpha-synuclein toxicity. Yeast expressing alpha-synuclein, growth rescue, BacTiter-Glo, 24 h. Potency, µM (top dose mostly 46.1 µM), actives largely listed as activators. actives 0.14% (n = 370,000). AID 652106; further: nearly all actives have a fitted effect of over 65% in size
#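 Galactose-induced alpha-syn yeast (OD600=0.02, raffinose-pregrown) + pinned cpd, 24 hr, 30 deg C; growth by BacTiter-Glo luminescence. Growth restoration scores as activation.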
# Abeta rescue: compounds reversing amyloid beta toxicity in yeast. Potency, µM (doses to about 46.1 µM), hits mostly activators. yeast expressing A-beta42, growth rescue, OD600, 48 h; response scale: 0% DMSO, 100% iron-clioquinol control. actives 0.063% (n = 410,000); further: nearly all actives have a fitted effect of over 55% in size
#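 Yeast A-beta toxicity model in growth medium with pinned compounds, 48 h at 30 C; growth read as absorbance at 600 nm. Normalized to FeCl3/clioquinol equimolar mix (positive) and DMSO (negative).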
# A number is an active result; n = inactive; u = inconclusive; x = no result shown; ! = not active in a repeat; [ ] = another dose, or the depositor's remark. Unless noted, the call rests on the fitted dose curve; in most records, active means well fitted curve in the direction sought with a large enough effect; inconclusive means small, poorly fitted or top-dose-only effect, or another doubt; inactive means no such curve, though single readings can be large; an effect the other way counts as inactive or inconclusive.
SMILES,PTAP TSG101 blk,TDP43 rescue,FUS suppressor,aSyn yeast inh,Abeta rescue
S=C(NCCSCc1ccc(Cl)c(Cl)c1)Nc1ccccc1,n,11µM,n,n,n
O=C1/C(=C/c2cccc([N+](=O)[O-])c2)CCc2ccccc21,n,22µM,x,n,n
C=CCNC(=S)NC(=O)c1ccc(C)c(Br)c1,n,u,n,n,10µM
Cc1ccc(S(=O)(=O)N2CCCCC2)cc1NC(=O)CNC(C)c1ccc(Cl)c(Cl)c1 (centres undefined),n,n,n,n,n
CCOC(=O)Cn1c(=O)n(Cc2ccco2)c(=O)c2ccc(C(=O)NC3CCCC3)cc21,n,n,n,0.562µM,n
COc1cccc(C(NC(C)=O)c2nc(-c3cccc(F)c3)cs2)c1 (centres undefined),x,n,n,n,n
Cc1ccc2c(CC(=O)Nc3nc(C)cs3)coc2c1,n,11µM,n,n,u
Cc1cccc(C)c1NC(=O)CN(C)S(=O)(=O)c1ccc2[nH]c3c(c2c1)CCCC3,x,n,n,x,n
COCC(=O)n1nc(NCc2ccc(OC)cc2)nc1NCc1ccc(OC)cc1,n,18µM,n,n,n
Cc1ccc(-c2nc3ccc(C)cn3c2Cc2cccc(Cl)c2)cc1,x,n,n,n,n
CCC1CCCCN1S(=O)(=O)c1ccc2c(c1)CCCN2C(C)=O (centres undefined),x,u,n,x,n
O=c1c2ccccc2ncn1CCCSc1ccccc1,n,13µM,n,n,n
Cc1cc(C(=O)Nc2c(F)cc(F)cc2Br)cs1,n,12.6µM,n,n,n
CCCN1CNc2c(c(=O)[nH]c(=S)n2CCc2ccc(Cl)c(Cl)c2)C1,x,x,x,n,x
O=CNc1ccc(/C=C/c2ccnc3ccccc23)cc1,x,x,x,n,x
CC(Oc1cccc(Cl)c1)C(=O)Nc1nc(-c2ccccn2)cs1 (centres undefined),n,n,n,4.47µM,u
CCOc1ccc(Nc2oc(-c3ccc(COc4ccc(OC)cc4)o3)nc2C#N)cc1,x,n,n,x,n
CC(=O)Nc1ccc(Nc2ncnc3c2c(-c2ccccc2)cn3-c2ccc(C)c(Cl)c2)cc1,x,16µM,u,x,n
O=C(CSc1n[nH]c(-c2ccccc2)n1)c1ccccc1,n,n,n,n,n
O=C(c1ccoc1)N1CCN(c2cc(-c3cccnc3)nc3cc(-c4cccc(Cl)c4)nn23)CC1,x,7.9µM,u,n,n
Cc1oc2c(c1C(=O)N1CCC(C)CC1)C(=O)c1ccccc1C2=O,n,13µM,n,n,n
CCCN(CCC)CCCNC(=O)C1CCC(CNS(=O)(=O)c2ccc(NC(C)=O)cc2)CC1 (centres undefined),x,n,n,x,n
Cc1cc(O)c(NC(=O)c2cc([N+](=O)[O-])ccc2Cl)cc1C,n,14µM,n,n,n
Cc1cc(NS(=O)(=O)c2ccc(CC(C)C)cc2)no1,n,18µM,n,n,n
CCOC(=O)c1ccc(NC(=O)c2ccccc2N(C)S(=O)(=O)c2ccccc2)cc1,n,35.5µM,x,n,n
SMILES,PTAP TSG101 blk,TDP43 rescue,FUS suppressor,aSyn yeast inh,Abeta rescue
COc1ccc(C2=C(c3ccccc3)OC(OC)c3cc(F)ccc32)cn1 (centres undefined),x,16µM,n,u,u
CC(=O)c1ccc(N2CCN(S(=O)(=O)c3ccc4c(c3)CCC(=O)N4)CC2)cc1,x,x,n,x,n
c1ccc(Nc2c(-c3ccco3)nc3ccccn23)cc1,n,n,n,n,n
Cc1cc(Nc2ccc(Cl)cc2)n(-c2ccccc2)n1,n,10µM,n,n,n
COC(=O)[C@]12CCCCC=C1N(Cc1cccc3ccccc13)C(=O)[C@H](CC(=O)NCCC(C)C)C2,x,n,u,n,n
CC1CCCN(S(=O)(=O)c2ccc(NC(=O)CN3C(=O)NC(C)(c4ccccc4)C3=O)cc2)C1 (centres undefined),n,n,28µM,n,n
Cc1ccc(C2=NNC(=O)C(c3ccc(Cl)cc3)C2)cc1 (centres undefined),n,22.4µM,n,n,n
COc1ccc(C(=O)N2C=Cc3ccccc3C2C#N)cc1 (centres undefined),x,16µM,n,n,n
COc1ccc(-n2nnnc2-c2cccc(OC)c2)cc1,n,13µM,n,n,n
O=C(NC(=S)Nc1ccccc1O)c1cncc(Br)c1,n,n,n,17.8µM,u
CN(c1ncnc2onc(-c3cccc(Cl)c3)c12)C1CCCCC1,x,22µM,n,x,n
CC[C@H](C(=O)Nc1ccccc1N1CCCC1)c1ccccc1,x,x,n,x,x
COc1cccc(-c2nc(C(=O)NCC3CCCO3)cc3c2[nH]c2ccccc23)c1 (centres undefined),n,20µM,n,u,n
CC(C)Oc1ccc(CNC(=O)Cn2ccc3cc(S(=O)(=O)N4CCCC4)ccc32)cc1,n,n,n,n,n
CC1(C)Cc2cccc(C(=O)Nc3ccc(Cl)cc3)c2O1,n,18µM,n,n,n
CCCNC(=O)C1(C)CCCN(Cc2cc(-c3ccccc3)n(C)n2)C1 (centres undefined),x,n,n,n,n
COc1ccc(CN(C)C(=O)CCl)cc1,n,n,n,n,n
O=CNc1cc(-c2ccccc2Oc2ccccc2)cn2c(-c3ccc(F)cc3)cnc12,x,16µM,u,n,n
Cc1nn(C)c2c1c(C(F)(F)F)cc(=O)n2C(C)C(=O)N1CCN(c2ccccc2)CC1 (centres undefined),x,n,n,x,n
Cc1ccc2nc(N(Cc3cccnc3)C(=O)CCc3ccccc3)sc2c1,x,u,n,x,n
Nc1nc(N)c2cc(S(=O)(=O)c3ccc4ccccc4c3)ccc2n1,x,n,n,n,n
Cc1ccc(-n2nc(CO)c(C(=O)NCCc3ccccc3)n2)cc1C,x,n,n,x,n
COc1ccc(-n2c(SCc3nc4ccccc4[nH]3)nc3ccccc3c2=O)cc1,x,x,35µM,x,x
O=C(Nc1nc(-c2cccs2)c(C(=O)C(F)(F)F)s1)c1ccccc1,n,n,n,n,n
Cc1cc(S(=O)(=O)c2ccc([N+](=O)[O-])cn2)ccc1Br,n,1µM,n,n,n
SMILES,PTAP TSG101 blk,TDP43 rescue,FUS suppressor,aSyn yeast inh,Abeta rescue
CN(C(=O)COC(=O)c1nc(Cl)ccc1Cl)c1ccccc1,x,n,x,n,n
CCOC(=O)Cc1csc(NC(=O)CC)n1,n,n,n,n,n
OC(c1ccc(F)c(F)c1)c1nc(-c2csc3ccccc23)cs1 (centres undefined),x,16µM,n,n,n
CC(=O)c1ccc(-c2[nH]c3ccccc3c2CCN2C(=O)c3ccccc3C2=O)cc1,n,n,n,n,n
COC(=O)c1ccccc1NC(=O)Cn1c(=O)n(-c2ccc(C)cc2)c(=O)c2ccccc21,x,n,n,x,n
Cc1cc(C(=O)CSc2cccc[n+]2[O-])c(C)n1-c1ccccc1,n,u,n,u,n
Cn1cc(C(=O)c2cccc(Cl)c2Cl)cc1C(=O)O,n,n,n,n,n
O=S(=O)(c1ccccc1F)N1CCC(Oc2ccc(-n3cnnn3)cc2)CC1,n,12.6µM,n,n,u
Nc1ncnc2c1nc(Sc1ccc(Cl)cc1)n2[C@H]1OC2COP(=O)(O)O[C@H]2[C@@H]1O (some centres undefined),x,x,x,n,x
